From PubChem BioAssay (Tox21) come the findings set out here.

Several values for one entry are separate records, joined by “and”; a condition that tells them apart may be missing. Equal entries are not always repeated. Values without a mark were called inactive. Results filed as inconclusive are left out. Activity calls are given as the source filed them. Unless noted, calls follow the shape of the dose curve; as a rule, active = well fitted curve in the direction sought with a large enough effect in the repeat runs; inconclusive = weak or mixed curves; inactive = no such curve, though single readings can be large; an effect the other way counts as inactive or inconclusive.

The nature of test [1]: qHTS assay for small molecules that induce genotoxicity in human embryonic kidney cells expressing luciferase-tagged ATAD5 (AID 651632). Also: nearly all actives have a fitted effect of over 15% in size. In a few lines:
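Increased luciferase signal from ATAD5-tagged reporter cells indicates DNA-damage-driven ATAD5 induction. HEK293T cells are treated for 16 hr at 37C before detection with Amplite.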

The nature of test [2]: qHTS assay for small molecule agonists of the p53 signaling pathway - cell viability (AID 651633; calls by dose curve; also: nearly all actives have a fitted effect of over 30% in size; also: potency is read from the fitted curve at half-maximal effect). In a few lines: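 p53RE-bla cells, seeded at 4,000 per well and rested 5 h at 37 C/5% CO2, received compounds in DMSO for 16 h at 37 C. CellTiter-Glo was then added, and luminescence was read after 30 min at room temperature to gauge cytotoxicity.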
A short description of test [3]: qHTS assay for small molecules that induce genotoxicity in human embryonic kidney cells expressing luciferase-tagged ATAD5 - cell viability (AID 651634; calls by dose curve; also: nearly all actives have a fitted effect of over 25% in size). In a few lines:
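Cytotoxicity counterscreen in HEK293T cells bearing an ATAD5-luciferase reporter: live-cell protease activity measured by CellTiter-Fluor fluorescence after 15.5 hr compound exposure.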

Test [4] in a line: qHTS assay to test for compound auto fluorescence at 590 nm (red) in HepG2 cells (AID 720674). In a few lines:
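Rose Bengal sodium served as the red fluorophore standard. HepG2 monolayers (overnight attachment, MEM with 10% FBS) were exposed to test compounds for 1 hr at 37 C and read at Ex 540/Em 590 nm.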

Test [5] in a line: qHTS assay to test for compound auto fluorescence at 535 nm (green) in HepG2 cells (AID 720675).
The nature of test [6]: qHTS assay to test for compound auto fluorescence at 460 nm (blue) in HEK293 cells (AID 720678). Put shortly:
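Intrinsic compound fluorescence is recorded in live HEK293 cultures after overnight incubation at 37C, 5% CO2, using excitation 405 nm and emission 460 nm. Values are referenced to triamterene.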

Test [7] can be described thus: qHTS assay to test for compound auto fluorescence at 535 nm (green) in HEK293 cells (AID 720680).
The nature of test [8]: qHTS assay to test for compound auto fluorescence at 460 nm (blue) in HEK293 cell free culture (AID 720681). Put shortly: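 Test compounds were pinned into cell-free culture medium (DMEM with 10% FBS) and fluorescence was read directly at Ex/Em 405/460 nm. Signals were expressed as fluorescence equivalents of triamterene, with DMSO vehicle as control.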
Test [9] can be described thus: qHTS assay to test for compound auto fluorescence at 535 nm (green) in HEK293 cell free culture (AID 720682). Put shortly: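 No cells present: wells hold DMEM supplemented with 10% FBS, into which compound or vehicle is pinned. Green emission is then recorded (485 nm excitation, 535 nm emission) and scaled to fluorescein.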
Test [10] is described as follows: qHTS assay to test for compound auto fluorescence at 590 nm (red) in HEK293 cell free culture (AID 720683). Put shortly: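 Tox21 10K library compounds were pinned into cell-free DMEM with 10% FBS and fluorescence was read at excitation 540 nm. Activity is expressed as Rose Bengal sodium equivalency.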
A short description of test [11]: qHTS assay to test for compound auto fluorescence at 590 nm (red) in HepG2 cell free culture (AID 720684). In a few lines: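 Red fluorescence (540 nm excitation, 590 nm emission) was measured after compound transfer into cell-free MEM supplemented with 10% FBS. Values are equivalencies against Rose Bengal sodium.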
Test [12] is described as follows: qHTS assay to test for compound auto fluorescence at 460 nm (blue) in HepG2 cell free culture (AID 720685). Put shortly: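 Compound (23 nL) or DMSO pinned into cell-free MEM with 10% FBS; blue fluorescence read at 405/460 nm excitation/emission, expressed as auto-fluorescence equivalency to triamterene.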
Test [13] in a line: qHTS assay to test for compound auto fluorescence at 535 nm (green) in HepG2 cell free culture (AID 720686).
Test [14] can be described thus: qHTS assay to test for compound auto fluorescence at 460 nm (blue) in HepG2 cells (AID 720687). Put shortly:
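Cells (2,000/well in MEM with 10% FBS) attached overnight at 37 C, then were exposed to compound or DMSO for 1 hr at 37 C, 5% CO2. Fluorescence read at Ex/Em 405/460 nm, expressed as triamterene-equivalent signal.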

The target of test [15] is Glucocorticoid receptor (Homo sapiens) (UniProt P04150). In words: qHTS assay to identify small molecule agonists of the glucocorticoid receptor (GR) signaling pathway (AID 720691; active = well fitted activation curve with a large enough effect in the signal ratio in the repeat runs, not every such curve was filed as active; the % refers to the signal ratio). The note with it: GR-bla HeLa, beta-lactamase reporter ratio, 18 h; activation: at 62.4 µM (top of the series). In a few lines:
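Agonist mode in a HeLa line carrying a GRE-controlled beta-lactamase reporter. Compounds act for 18 h at 37 C before a 2 h room-temperature FRET substrate step and fluorescence reading.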

Test [16] shares this target. In words: qHTS assay to identify small molecule antagonists of the glucocorticoid receptor (GR) signaling pathway (AID 720692; active = well fitted inhibition curve with a large enough effect in the signal ratio in the repeat runs, not every such curve was filed as active; the % refers to the signal ratio). Put shortly:
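Cells plated, rested 4 h at 37 C/5% CO2; compounds in DMSO pin-transferred; dexamethasone added to 5 nM final; 18 h at 37 C; B/G FRET substrate added, 2 h room temperature; fluorescence measured.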

The nature of test [17]: qHTS assay for small molecule disruptors of the mitochondrial membrane potential - cell viability (AID 720634; calls by dose curve; also: nearly all actives have a fitted effect of over 20% in size; also: potency is read from the fitted curve at half-maximal effect). Put shortly:
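After overnight attachment at 37 C, HepG2 cells received compound or DMSO vehicle for 1 hr. Viability is then taken from ATP-driven luminescence following a 30 min room-temperature CellTiter-Glo step.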

A short description of test [18]: qHTS assay for small molecule disruptors of the mitochondrial membrane potential (AID 720635). Also: potency is read from the fitted curve at half-maximal effect. In a few lines: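 HepG2 cells (2,000/well) attached overnight at 37C, then took compound for 1 hr at 37C, 5% CO2. Mito-MPS dye was added for 30 min; fluorescence was read at 490/535 nm (monomers) and 540/590 nm (aggregates).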
Test [19] can be described thus: qHTS assay to test for compound auto fluorescence at 590 nm (red) in HEK293 cells (AID 720679). Put shortly: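 Red autofluorescence, HEK293 cells: 2,000 cells/well; attach 4-5 hr 37C; add 23 nL cpd or DMSO; incubate o/n 37C 5% CO2; read Ex540/Em590; Rose Bengal sodium reference.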
% is scaled to controls: 0 for no effect and ±100 for the full control effect.

Glucocorticoid receptor (Homo sapiens), sequence (P04150 whole entry, looked up): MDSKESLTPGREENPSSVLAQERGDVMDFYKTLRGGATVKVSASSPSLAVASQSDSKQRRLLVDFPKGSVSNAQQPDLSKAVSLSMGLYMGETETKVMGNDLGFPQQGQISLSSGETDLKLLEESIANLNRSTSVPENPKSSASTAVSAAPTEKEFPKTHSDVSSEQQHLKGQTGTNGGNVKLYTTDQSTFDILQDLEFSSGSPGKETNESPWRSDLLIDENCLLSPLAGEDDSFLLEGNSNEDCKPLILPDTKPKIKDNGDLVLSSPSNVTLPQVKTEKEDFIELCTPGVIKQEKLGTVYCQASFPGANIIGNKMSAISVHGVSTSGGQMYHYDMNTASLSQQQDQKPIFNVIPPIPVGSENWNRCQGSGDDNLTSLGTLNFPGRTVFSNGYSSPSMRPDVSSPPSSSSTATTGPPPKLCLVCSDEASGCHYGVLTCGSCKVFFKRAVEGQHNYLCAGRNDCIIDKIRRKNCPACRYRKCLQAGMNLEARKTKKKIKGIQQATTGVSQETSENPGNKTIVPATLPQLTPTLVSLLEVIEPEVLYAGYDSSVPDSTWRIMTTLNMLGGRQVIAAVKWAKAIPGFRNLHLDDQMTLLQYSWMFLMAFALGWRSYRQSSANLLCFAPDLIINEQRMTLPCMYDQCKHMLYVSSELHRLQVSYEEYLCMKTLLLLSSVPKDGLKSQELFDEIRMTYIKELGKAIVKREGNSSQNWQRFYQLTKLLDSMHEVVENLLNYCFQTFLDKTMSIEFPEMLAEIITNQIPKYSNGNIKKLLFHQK

On to `CCCCCCCCCCCCCOP(=O)(O)O`, for which the Potency result in [1], in test [3], in test [4], in test [5], in test [6] and in test [7] was “inactive” each time. Besides, the Potency result in test [8], in test [9], in test [10], in test [11], in [12] and in test [13] was “inactive” throughout. The Potency result in test [14], in test [15] and in test [16] was “inactive” each time. In test [2], the Potency was 48.6 µM (active).

`CCCCC(CC)COC(=O)c1ccc(O)cc1` (stereo not given): the Potency result in test [1], in test [3], in test [4], in test [5], in [6] and in [7] was “inactive” throughout. Moreover, the Potency result in test [8], in test [9], in test [10], in test [11], in test [12] and in [13] was “inactive” in each case. Also, the Potency entry in test [14] was “inactive”. In addition, the Potency in [2] is 54.3 µM (active); in test [17], 8.6 µM (active) and 24.3 µM (active); in [18], 5.43 µM (active) and 6.11 µM (active).

For the molecule `C[C@@H]1CC[C@H]2C(C)(C)[C@H]3C[C@@]12CC[C@@]3(C)O`, the Potency entry in test [1], in test [2], in [3], in test [5], in test [6] and in test [19] was “inactive” throughout. For the same molecule, the Potency result in test [7], in test [8], in test [9], in test [10], in test [11] and in [12] was “inactive” throughout. For the same molecule, the Potency entry in test [13] and in test [14] was “inactive” throughout. Also, the Potency in test [18] is 61 µM (active).

On to `CCN(CC)CCOC(=O)C1(C2CCCCC2)CCCCC1`, for which the Potency result in test [1], in [2], in [3], in [17], in test [4] and in [5] was “inactive” each time. Also, the Potency entry in test [6], in test [19], in [7], in test [8], in [9] and in [10] was “inactive” in each case. Further, the Potency entry in test [11], in test [12], in [13], in test [14], in test [15] and in test [16] was “inactive” throughout.

`CCCCNc1c(C(=O)OCC)c(C)nc2c1cnn2CC`: the Potency result in test [1], in test [2], in test [3], in test [4], in [5] and in test [6] was “inactive” in each case. Besides, the Potency result in test [19], in [7], in test [8], in test [9], in [10] and in [11] was “inactive” in each case. The Potency result in [12], in test [13], in [14], in [15] and in test [16] was “inactive” each time.

In the case of `C/C=C/C=N/NC(=O)c1ccncc1`, the Potency result in [1], in test [2], in [3], in test [17], in test [18] and in [5] was “inactive” in each case. In addition, the Potency result in [6], in test [7], in test [8], in [9], in test [10] and in test [11] was “inactive” in each case. Moreover, the Potency result in test [12], in [13], in [14], in test [15] and in [16] was “inactive” in each case.

With `CCCCN(CCCC)CCC(O)c1cc2c(Cl)cc(Cl)cc2c2cc(C(F)(F)F)ccc12` (stereo not given), the Potency entry in [1], in test [2], in test [3], in test [17] and in test [15] was “inactive” each time. Moreover, the fluorescence, relative to Rose Bengal in [4] is 0.511% [at 18.6 µM]. The fluorescence, % of fluorescein control in test [5] was 0.0229% [at 18.6 µM]; in [13] it was -0.0465% [at 18.6 µM]. Also, in [6], the fluorescence, % of triamterene was -0.234% [at 18.6 µM]. Moreover, the fluorescence, % of fluorescein in test [7] is -0.0754% [at 18.6 µM]. The fluorescence, % of fluorescent control was -0.0401% [at 18.6 µM] in test [8], 0.212% [at 18.6 µM] in test [10], -0.0142% [at 18.6 µM] in [12] and 0.0481% [at 18.6 µM] in test [14]. Moreover, the activity change in test [9] was -0.0209% [at 18.6 µM, active compounds read high]. In test [11], the fluorescence, % of Rose Bengal was 0.0098% [at 18.6 µM].
